High-throughput results from PubChem.
Rows were chosen to be rich in hits. Some 2.6% of all compounds tested hit in one or more screens of this group.
697 NFkB inh: inhibitors of PMA/ionomycin-induced NF-kB reporter, 697 cells, primary screen, B-cell NF-kB inhibitor project, cell-based, luminescence, uHTS. actives 0.33% (n = 330,000). AID 435022, 2010. inhibition, % at 4 µM. 697 B-cell NF-kB luciferase reporter, 16 h; in the data active means inhibition above about 35%
COUP-TFII inh: NR2F2 transcriptional activity inhibitors, primary screen, cell-based, luciferase reporter, HEK293T, luminescence | AID 686940, 2013 | inhibition, % at 8.6 µM | actives 0.7% (n = 370,000) | HEK293T NGFI-A luciferase reporter;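 active means inhibition above a per-plate cutoff, mean inhibition of test wells between control levels plus 3 SD, cut at about 38% in these data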;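 further: cells cotransfected with COUP-TFII expression vector driving the NGFI-A reporter; 0% = median of COUP-TF2 test wells and 100% = reporter-only cells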
Target sequence (P24468 whole entry, looked up): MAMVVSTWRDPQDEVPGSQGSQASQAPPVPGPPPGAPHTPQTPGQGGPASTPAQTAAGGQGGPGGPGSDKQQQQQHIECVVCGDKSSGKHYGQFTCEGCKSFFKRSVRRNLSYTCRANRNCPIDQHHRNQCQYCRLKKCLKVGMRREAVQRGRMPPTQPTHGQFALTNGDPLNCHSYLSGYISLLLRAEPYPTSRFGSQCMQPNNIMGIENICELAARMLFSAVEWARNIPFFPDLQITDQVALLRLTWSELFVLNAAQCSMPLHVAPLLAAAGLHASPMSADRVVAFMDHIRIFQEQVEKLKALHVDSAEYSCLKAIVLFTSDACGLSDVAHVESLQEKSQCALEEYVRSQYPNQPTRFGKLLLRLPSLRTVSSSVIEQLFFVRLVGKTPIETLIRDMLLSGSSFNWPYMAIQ
Gli-Sufu block: Gli-Sufu pathway antagonists, primary screen, luciferase luminescence, Sufu-KO-LIGHT cells, uHTS; actives 0.74% (n = 340,000); AID 588413, 2011; inhibition, % at 5 µM; Sufu-KO-LIGHT fibroblasts, Gli luciferase reporter luminescence;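 active means inhibition above about 55%, limit read from the data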;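 further: 0% = DMSO-treated cells and 100% = wells with medium but no cells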
TAG inh: inhibitors of triacylglycerol accumulation, primary screen, cell-based, uHTS, fluorescence, H9c2. H9c2 cells, Nile Red lipid (TAG) fluorescence; cells loaded with 200 µM oleic acid. inhibition, % at 12.5 µM. actives 0.66% (n = 230,000);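 active means pattern-corrected inhibition of lipid staining of at least 50% with the nuclear-stain viability signal not falling by more than 50%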;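 further: 0% = DMSO wells and 100% = triacsin C control wells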
Jurkat NFkB inh: inhibitors of induced NF-kB luciferase reporter, primary screen, TCR NF-kB activation inhibitor project, cell-based, luminescence, uHTS; Jurkat, PMA/ionomycin-induced NF-kB luciferase reporter; inhibition, % at 4 µM; actives 0.53% (n = 330,000); AID 435003, 2010; in the data active means inhibition above about 50%
Cardio protect: cardioprotection against H2O2-induced cell death, primary screen, uHTS, H9c2 cells, ATPLite luminescence | actives 0.63% (n = 360,000) | H9c2 cardiomyocytes, H2O2 injury protection, 2 h | protection from H2O2 cell death, % at 20 µM;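 active means compounds giving at least 50% protection of heart cells from peroxide-induced death in the single-dose screen, raw or plate-pattern-corrected value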;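 further: 0% = DMSO wells with peroxide and 100% = DMSO wells without peroxide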
697 NFkB conf: PMA/ionomycin-induced NF-kB reporter inhibitors, 697 retest, confirmation, B-cell NF-kB inhibitor project, cell-based, luminescence, single concentration; shares compounds with 697 NFkB inh; 697 B-cell NF-kB luciferase, 16 h; inhibition, % at 4 µM; actives 35% (n = 2,000); AID 449746, 2010; in the data active means inhibition mostly above about 28%, no sharp cut-off; inactive means mostly below about 22%
* marks the source's active call; other numbers are inactive results; i = inactive; · = no result shown.

SMILES	697 NFkB inh	COUP-TFII inh	Gli-Sufu block	TAG inh	Jurkat NFkB inh	Cardio protect	697 NFkB conf
C/C(=N\NC(=O)c1cccc2ccccc12)c1cccs1	-4	-17	-35	-18	-33	-4	·
C[C@H]1[C@@H](OC(=O)NCc2ccccc2Cl)CC[C@@]23CCCN2C(=O)CCC[C@@H]13	·	2	·	·	·	·	·
O=C(c1sccc1Cl)N1CCC(n2nnc3ncccc32)CC1	·	15	·	·	·	·	·
CCOC(=O)c1nn(-c2ccc(F)cc2)cc1O	12	-15	4	6	-21	2	·
CCOc1ccc(C2=CSC3=NCCN23)cc1	-1	-2	18	-1	-8	-7	·
Cc1cc(OCC(=O)Nc2ccc(CN3CCOCC3)cc2)c2c(C)c(C)c(=O)oc2c1	38*	-13	49	·	6	13	21
CCOc1ccc(-n2c(SCC(=O)Nc3ccc(S(=O)(=O)Nc4nccs4)cc3)nnc2-c2ccco2)cc1	·	-30	·	·	·	·	·
Cn1c(=O)n(C)c2cc(/C=C3/NC(=O)N(Cc4ccccc4)C3=O)ccc21	47*	-19	23	·	11	1	27*
CCc1nc(SCC(=O)Nc2cc(C)on2)c2c(C)c(C)sc2n1	0	9	6	2	2	-4	·
O=C(C=Cc1ccc(O)c(O)c1)NCC(=O)NC(Cc1ccccc1)C(=O)O (stereo not drawn)	·	5	·	·	·	·	·
CCCCCCC[C@H](N)[C@H](O)C(=O)N(C)[C@@H](CCS(C)=O)C(=O)N[C@@H](Cc1ccc(O)cc1)C(=O)O (stereo partly drawn)	·	11	·	·	·	·	·
COc1ccc(C(=O)O/N=C(\N)c2ccccc2)c(OC)c1	-299	23	-64	·	-134	-30	-483
O=C(C(=O)N1CCN(S(=O)(=O)c2cccc(C(F)(F)F)c2)CC1)c1cccc(C(F)(F)F)c1	·	-7	·	·	·	·	·
CN1CCN(C(=O)c2cnc(Cc3c[nH]c4ccccc34)c(I)c2)CC1	·	-1	·	-5	·	2	·
CC(C)(C)C(=O)NNC(=O)c1cnccn1	45*	8	3	-3	0	5	10
CC(=O)Nc1nc2ccccc2[nH]1	7	16	-12	24	-2	2	·
O=c1ccc(-c2ccc(S(=O)(=O)NCc3cccc(Br)c3)s2)n[nH]1	-22	9	·	·	14	-3	·
Cc1cc(C(=O)Nc2ccc3ccccc3c2)oc1C	-174	-45	-130	·	-138	-9	·
CC(C)Cc1cc(C(=O)Nc2ccc(Br)cc2)no1	5	-39	4	-17	-98	-8	·
Cc1ccc(NC(=O)c2ccc(-c3nn(C)c(=O)c4ccccc34)cc2)cc1	42*	-9	39	·	21	4	14
CCOC(=O)CC[C@H]1CC[C@]2(CCCN(C(=O)c3cccnc3)C2)O1	·	-24	·	·	·	·	·
COc1cc(C=Nn2c(-c3cc(-c4ccccc4)n[nH]3)n[nH]c2=S)ccc1OC(C)=O	·	-35	·	·	·	·	·
CCOC(=O)c1c(C)[nH]c(C(C)=O)c1C	7	-10	4	14	13	0	·
Cc1[nH]c(C)c(S(=O)(=O)Nc2cccc(Cl)c2C)c1C(=O)N1CCCC1	14	4	-2	·	5	-2	·
Cc1ccc(CNc2ncnc3ccc(-c4ccc(CO)o4)cc23)o1	·	-21	·	9	·	16	·
SMILES	697 NFkB inh	COUP-TFII inh	Gli-Sufu block	TAG inh	Jurkat NFkB inh	Cardio protect	697 NFkB conf
COc1ccc(-c2sc3ccc(N4CCOCC4)cc3c2C#CC2(O)CCCCC2)cc1	-10	-6	2	21	8	5	·
O=C(c1cc(-c2ccc(Cl)cc2Cl)on1)N1CCOCC1	-293	-21	-126	·	-123	-15	-186
CC(C)(C)c1ccc(-c2cn(C[C@H](Cc3ccccc3)n3c(=O)c4ccccc4n3Cc3ccco3)nn2)cc1	·	4	·	·	·	·	·
CN(C)S(=O)(=O)c1ccc(NC(=O)N2CCN(c3ccccc3)CC2)cc1	46*	-16	23	-11	-9	0	29*
COC(=O)[C@]12C[C@H](CC(=O)N3CCN(C(=O)C4CC4)CC3)C(=O)N(Cc3ccc4c(c3)OCO4)C1=C[C@H](C(C)C)O[C@@H]2C1CC1	·	-6	·	·	·	·	·
COc1ccc(F)cc1-c1cc(C(C)=O)c2n(c1=O)CCC2	·	4	·	·	·	·	·
COC(=O)C1=C(C)N(Cc2cccc(C(F)(F)F)c2)C(=NCc2cc(OC)c(OC)c(OC)c2)NC1c1ccccc1 (stereo not drawn)	·	-6	·	·	·	·	·
CCN(C[C@H]1N[C@@](Cc2ccccc2)(C(=O)OC)[C@H]2C(=O)N(C)C(=O)[C@@H]12)S(=O)(=O)c1ccc(OC(F)(F)F)cc1	9	10	5	-2	-7	41	·
Cc1ccc(NC(=O)C2(C)CCN2C(=O)C2(c3ccc(Cl)cc3)CC2)cc1 (stereo not drawn)	·	13	·	-13	·	-3	·
O=C(Nc1cc2nn(-c3ccccc3)nc2cc1Cl)c1ccco1	-152	-21	-61	1	-115	-23	·
Cc1ccc(NC(=O)[C@@H]2CC(=O)O[C@@H]2c2ccccc2)cc1C	·	-26	·	·	·	·	·
Cc1nc2ccc(Cl)cc2c(-c2ccccc2)c1C(=O)N(C)C	4	-27	39	·	22	-6	·
Nc1nc(Cl)nc2c1ncn2[C@@H]1O[C@H](CO)[C@@H](O)[C@@H]1F	·	-56	·	·	·	·	·
Cc1cnc(NC(=O)COc2cccc3c2OC(C)(C)C3)s1	i	-88	-6	5	-60	4	i
C[C@H](O)[C@@H]1C(=O)N2CCc3c([nH]c4c(-c5ccc6c(c5)OCO6)cccc34)[C@@H]2C[C@@H]1N(C)C(=O)c1ccccc1F	·	-7	·	·	·	·	·
CCOC(=O)c1c(-c2ccc(C)o2)csc1NC(=O)CSc1nnc(C)s1	-10	6	1	·	2	-7	·
CCc1nnc(N/N=C/c2ccc(N3CCC(C)CC3)c([N+](=O)[O-])c2)n1N	25	-3	-7	1	6	-12	·
CCc1ccc(NC(=O)[C@H](Cc2c[nH]c3ccccc23)NC(=O)[C@@H]2Cc3ccccc3CN2)cc1	i	-94	-17	·	-67	-6	-76
Cc1ccc(C(=O)Nc2ccc3ccccc3c2)cc1	-368	24	-166	-14	-112	-20	-447
O=C(CCCN1C(=O)S/C(=C/C=C/c2ccccc2)C1=O)Nc1ccc(C(=O)O)cc1	49*	-9	-9	-3	25	18	49*
CCOC(=O)c1cnc(SCc2ccccc2)nc1N	-261	-54	-74	·	-77	-5	-157
CCCCNS(=O)(=O)/C=C/c1ccc(F)cc1CNC(=O)OC(C)(C)C	·	20	·	·	·	·	·
